From PMC7862700, “An all-to-all approach to the identification of sequence-specific readers for epigenetic DNA modifications on cytosine”

Key:
Test in all cases: DAPPL (digital affinity profiling via proximity ligation, sequencing); 10 mM Tris-HCl pH 7.5, 50 mM NaCl, 1 mM DTT, 4% glycerol, room temperature, 30 min; GST-TFs on glutathione beads, 16-mer random dsDNA library, 0.1% formaldehyde crosslink after washing; high values mean tight binding
Conditions in all cases: protein: recombinant; tags: N-terminal GST; dsDNA, one strand shown
ELK1 = target: T1, ELK1 (Homo sapiens, UniProt P19419 1-428)
T1 sequence: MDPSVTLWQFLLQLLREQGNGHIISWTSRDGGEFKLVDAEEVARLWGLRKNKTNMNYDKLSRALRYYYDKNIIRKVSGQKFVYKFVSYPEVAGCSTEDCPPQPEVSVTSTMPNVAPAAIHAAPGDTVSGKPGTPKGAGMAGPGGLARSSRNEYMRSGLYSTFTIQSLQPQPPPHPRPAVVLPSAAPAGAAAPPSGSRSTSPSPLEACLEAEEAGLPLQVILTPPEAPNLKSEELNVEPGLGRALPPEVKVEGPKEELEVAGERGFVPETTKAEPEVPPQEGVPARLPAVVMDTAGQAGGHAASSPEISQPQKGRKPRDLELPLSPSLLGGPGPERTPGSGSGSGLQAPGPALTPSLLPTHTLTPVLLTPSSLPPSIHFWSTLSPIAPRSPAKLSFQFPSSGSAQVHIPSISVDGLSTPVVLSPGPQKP
Summary of the method: (§1)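 Beads coated with glutathione captured GST-fused human transcription factors that had been expressed in yeast, and the factors were then given DNA barcodes and pooled with a tag-only sample. The pools were incubated with 200 nmole of a random double-stranded 16-mer DNA library in Tris/NaCl/DTT/glycerol buffer for 30 min at room temperature, washed, crosslinked with 0.1% formaldehyde and proximity-ligated with BsaI/T4 ligase at 37 °C for 1 h. PCR amplification and Illumina NextSeq500 sequencing came last. Binding signal is each hexamer's read frequency for a factor divided by its frequency for the tag-only sample.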

GABPA = target: T2, GABPA (Homo sapiens, UniProt Q06546 1-454)
T2 sequence: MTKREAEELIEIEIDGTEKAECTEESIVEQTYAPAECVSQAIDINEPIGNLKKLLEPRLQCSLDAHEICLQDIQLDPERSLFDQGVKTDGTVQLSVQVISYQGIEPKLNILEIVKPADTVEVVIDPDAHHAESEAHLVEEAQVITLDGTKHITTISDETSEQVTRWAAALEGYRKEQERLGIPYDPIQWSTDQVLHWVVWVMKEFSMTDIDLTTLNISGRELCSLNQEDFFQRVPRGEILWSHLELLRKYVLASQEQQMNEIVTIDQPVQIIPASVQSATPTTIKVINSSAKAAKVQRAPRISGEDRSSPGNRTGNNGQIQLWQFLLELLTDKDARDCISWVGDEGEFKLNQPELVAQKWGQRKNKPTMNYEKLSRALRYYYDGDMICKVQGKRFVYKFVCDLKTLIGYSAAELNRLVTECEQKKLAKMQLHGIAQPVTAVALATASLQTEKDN
Summary of the method: as §1

ERG = target: T3, ERG (Homo sapiens, UniProt P11308 1-479)
T3 sequence: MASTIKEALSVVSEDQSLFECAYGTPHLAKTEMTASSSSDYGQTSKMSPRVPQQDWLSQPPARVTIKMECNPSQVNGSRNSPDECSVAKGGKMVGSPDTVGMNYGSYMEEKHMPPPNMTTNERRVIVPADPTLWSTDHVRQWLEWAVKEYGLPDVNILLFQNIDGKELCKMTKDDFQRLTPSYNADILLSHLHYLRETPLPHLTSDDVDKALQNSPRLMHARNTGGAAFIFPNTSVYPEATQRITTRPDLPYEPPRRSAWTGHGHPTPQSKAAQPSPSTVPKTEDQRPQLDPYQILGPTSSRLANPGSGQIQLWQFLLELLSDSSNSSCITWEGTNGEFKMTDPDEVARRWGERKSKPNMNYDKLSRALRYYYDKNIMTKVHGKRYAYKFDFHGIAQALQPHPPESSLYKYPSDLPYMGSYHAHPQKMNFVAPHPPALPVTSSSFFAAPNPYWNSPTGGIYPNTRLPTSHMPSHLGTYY
Summary of the method: as §1

ELF1 = ELF1 (Homo sapiens, UniProt P32519 1-619)
Summary of the method: as §1

EHF = target: T4, EHF (Homo sapiens, UniProt Q9NZC4 1-300)
T4 sequence: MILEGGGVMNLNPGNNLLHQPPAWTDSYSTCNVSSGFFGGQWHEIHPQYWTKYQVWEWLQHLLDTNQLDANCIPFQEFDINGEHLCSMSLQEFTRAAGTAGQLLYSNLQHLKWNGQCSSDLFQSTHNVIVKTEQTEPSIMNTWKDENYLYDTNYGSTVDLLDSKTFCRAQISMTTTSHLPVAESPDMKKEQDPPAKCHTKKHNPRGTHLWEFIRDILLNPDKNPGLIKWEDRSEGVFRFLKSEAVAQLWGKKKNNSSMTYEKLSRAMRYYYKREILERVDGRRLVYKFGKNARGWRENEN
Summary of the method: as §1

SPIB = SPIB (Homo sapiens, UniProt Q01892 1-262)
Summary of the method: as §1

ELK3 = target: T5, ELK3 (Homo sapiens, UniProt P41970 1-407)
T5 sequence: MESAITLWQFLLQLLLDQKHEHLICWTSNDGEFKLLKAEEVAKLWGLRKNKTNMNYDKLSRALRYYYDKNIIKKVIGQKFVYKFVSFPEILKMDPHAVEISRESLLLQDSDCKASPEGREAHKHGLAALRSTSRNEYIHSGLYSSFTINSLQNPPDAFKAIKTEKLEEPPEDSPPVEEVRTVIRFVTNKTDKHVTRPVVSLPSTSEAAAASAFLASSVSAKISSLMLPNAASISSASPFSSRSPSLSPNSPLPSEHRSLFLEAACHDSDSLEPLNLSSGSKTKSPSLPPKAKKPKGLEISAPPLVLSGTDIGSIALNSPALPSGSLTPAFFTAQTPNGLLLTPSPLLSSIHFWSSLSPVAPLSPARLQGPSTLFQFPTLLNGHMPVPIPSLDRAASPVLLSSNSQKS
Summary of the method: as §1

ETV5 = ETV5 (Homo sapiens, UniProt P41161 1-510)
Summary of the method: as §1

ELF4 = ELF4 (Homo sapiens, UniProt Q99607 1-663)
Summary of the method: as §1

Chain of ETV5 (P41161 whole entry): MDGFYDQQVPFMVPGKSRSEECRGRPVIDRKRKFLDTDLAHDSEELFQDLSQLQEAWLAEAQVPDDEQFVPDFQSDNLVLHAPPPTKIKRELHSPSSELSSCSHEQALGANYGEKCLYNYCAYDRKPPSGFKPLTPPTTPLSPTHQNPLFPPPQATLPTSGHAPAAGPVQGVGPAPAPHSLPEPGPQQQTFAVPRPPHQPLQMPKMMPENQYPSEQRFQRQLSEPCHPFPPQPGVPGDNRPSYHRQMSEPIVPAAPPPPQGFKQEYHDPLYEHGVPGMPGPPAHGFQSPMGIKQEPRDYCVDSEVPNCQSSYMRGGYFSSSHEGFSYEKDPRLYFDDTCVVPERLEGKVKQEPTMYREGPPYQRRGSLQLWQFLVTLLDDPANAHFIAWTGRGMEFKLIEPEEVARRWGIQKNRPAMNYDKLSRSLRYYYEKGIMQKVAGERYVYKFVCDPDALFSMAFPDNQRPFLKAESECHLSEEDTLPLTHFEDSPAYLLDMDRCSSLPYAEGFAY
Chain of ELF4 (Q99607 whole entry): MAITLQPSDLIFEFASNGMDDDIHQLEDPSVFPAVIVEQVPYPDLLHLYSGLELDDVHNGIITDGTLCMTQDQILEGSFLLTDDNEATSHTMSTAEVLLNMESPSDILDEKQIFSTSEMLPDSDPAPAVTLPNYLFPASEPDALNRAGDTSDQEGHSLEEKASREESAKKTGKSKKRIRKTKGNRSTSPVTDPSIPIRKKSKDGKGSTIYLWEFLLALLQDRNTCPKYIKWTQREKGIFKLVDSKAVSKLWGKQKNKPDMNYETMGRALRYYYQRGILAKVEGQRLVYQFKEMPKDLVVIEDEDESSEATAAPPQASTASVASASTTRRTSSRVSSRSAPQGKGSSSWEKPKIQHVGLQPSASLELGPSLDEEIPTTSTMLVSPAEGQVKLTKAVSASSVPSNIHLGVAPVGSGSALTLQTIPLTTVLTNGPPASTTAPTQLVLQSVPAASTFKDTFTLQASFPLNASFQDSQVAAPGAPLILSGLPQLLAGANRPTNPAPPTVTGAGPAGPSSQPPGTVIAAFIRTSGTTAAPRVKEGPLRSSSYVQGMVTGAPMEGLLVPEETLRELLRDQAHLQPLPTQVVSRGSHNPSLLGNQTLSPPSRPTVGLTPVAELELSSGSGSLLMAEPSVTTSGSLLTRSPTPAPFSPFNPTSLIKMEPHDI
Chain of ELF1 (P32519 whole entry): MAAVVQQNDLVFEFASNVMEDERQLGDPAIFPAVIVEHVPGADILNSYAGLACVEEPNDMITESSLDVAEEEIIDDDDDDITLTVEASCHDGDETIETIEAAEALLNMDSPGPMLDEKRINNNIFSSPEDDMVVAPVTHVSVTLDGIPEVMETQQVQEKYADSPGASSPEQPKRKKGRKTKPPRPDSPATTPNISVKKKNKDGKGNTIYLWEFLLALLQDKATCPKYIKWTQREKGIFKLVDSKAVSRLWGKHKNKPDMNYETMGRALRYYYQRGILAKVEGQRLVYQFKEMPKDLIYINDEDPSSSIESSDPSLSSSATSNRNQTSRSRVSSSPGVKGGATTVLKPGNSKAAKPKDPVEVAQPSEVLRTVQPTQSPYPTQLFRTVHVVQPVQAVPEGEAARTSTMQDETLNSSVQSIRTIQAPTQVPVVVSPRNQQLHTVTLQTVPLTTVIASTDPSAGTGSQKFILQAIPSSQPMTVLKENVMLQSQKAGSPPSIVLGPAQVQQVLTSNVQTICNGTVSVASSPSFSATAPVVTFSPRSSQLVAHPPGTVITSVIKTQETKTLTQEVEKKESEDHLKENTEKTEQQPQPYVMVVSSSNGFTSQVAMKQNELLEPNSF
Chain of SPIB (Q01892 whole entry): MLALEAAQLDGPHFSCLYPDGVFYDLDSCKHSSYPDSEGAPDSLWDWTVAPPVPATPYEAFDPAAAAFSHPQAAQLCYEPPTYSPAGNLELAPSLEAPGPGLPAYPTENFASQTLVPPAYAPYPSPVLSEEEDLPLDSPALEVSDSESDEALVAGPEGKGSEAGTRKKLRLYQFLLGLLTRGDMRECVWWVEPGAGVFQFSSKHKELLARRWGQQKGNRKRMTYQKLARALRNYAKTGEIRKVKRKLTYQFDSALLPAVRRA

GGACTT
binding signal (ELK1): 1.24 fold enrichment (6-mer frequency, TF over GST control)
binding signal (GABPA): 1.16 fold enrichment (6-mer frequency, TF over GST control)
binding signal (ERG): 1.17 fold enrichment (6-mer frequency, TF over GST control)
binding signal (ELF1): 1.16 fold enrichment (6-mer frequency, TF over GST control)
binding signal (EHF): 1.11 fold enrichment (6-mer frequency, TF over GST control)
binding signal (SPIB): 1.11 fold enrichment (6-mer frequency, TF over GST control)
binding signal (ELK3): 1.11 fold enrichment (6-mer frequency, TF over GST control)
binding signal (ETV5): 1.15 fold enrichment (6-mer frequency, TF over GST control)
binding signal (ELF4): 1.09 fold enrichment (6-mer frequency, TF over GST control)
